The source of these data is PubChem BioAssay (EPA / NIEHS).

Read-out in test [1]: Macrophage colony-stimulating factor (MCSF), CSF1 (gene 1435)
Description: BSK_hDFCGF_MCSF: BioMAP Diversity Plus: hDFCGF Assay for Macrophage colony-stimulating factor (MCSF) Biomarker Activity (AID 2283060). The conditions noted are these: primary human foreskin fibroblasts; actives raise or lower the signal. An outline of the steps:
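ELISA read-out of M-CSF in human dermal foreskin fibroblast cultures, 24 h after chemical dosing; gain or loss of signal fitted bidirectionally relative to DMSO baseline.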

Test [2] in a line: BSK_hDFCGF_SRB: Viability Assessment in the BioMAP Diversity Plus: hDFCGF Assay (AID 2283061).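 Also: cells exposed to compound for 24 h before the read.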 Particulars: primary human foreskin fibroblasts. The method in brief:
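Primary human foreskin fibroblasts; 24 h post-dose; fixed 10% TCA, stained 0.1% SRB, A560 read; total protein as overt cytotoxicity measure; curves fit bidirectionally vs DMSO control.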

Read-out in test [3]: TIMP metallopeptidase inhibitor 1 (TIMP1), TIMP1 (gene 7076)
Description: BSK_hDFCGF_TIMP1: BioMAP Diversity Plus: hDFCGF Assay for TIMP metallopeptidase inhibitor 1 (TIMP1) Biomarker Activity (AID 2283062). Particulars: primary human foreskin fibroblasts; actives raise or lower the signal. The method in brief:
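ELISA readout of TIMP-1 from human dermal foreskin fibroblast cultures 24 h post-dosing. Curves were fitted in both directions against DMSO baseline, with SRB total-protein staining in parallel cultures as a cytotoxicity check.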

Read-out in test [4]: Monokine induced gamma interferon (MIG), CXCL9 (gene 4283)
Description: BSK_hDFCGF_MIG: BioMAP Diversity Plus: hDFCGF Assay for Monokine induced gamma interferon (MIG) Biomarker Activity (AID 2283063). The conditions noted are these: primary human foreskin fibroblasts; actives raise or lower the signal. An outline of the steps:
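Fibroblasts (human foreskin, primary) dosed, 24 h, MIG by ELISA; fit bidirectional vs DMSO.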

Read-out in test [5]: Matrix Metallopeptidase 1 (MMP1), MMP1 (gene 4312)
Description: BSK_hDFCGF_MMP1: BioMAP Diversity Plus: hDFCGF Assay for Matrix Metallopeptidase 1 (MMP1) Biomarker Activity (AID 2283064). The conditions noted are these: primary human foreskin fibroblasts; actives raise or lower the signal. An outline of the steps:
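ELISA read-out of MMP1 from human foreskin fibroblasts (primary skin cells), 24 h post-dose. Gain or loss of signal was fitted bidirectionally versus DMSO negative control; cytotoxicity was checked by SRB in parallel cultures.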

Read-out in test [6]: Vascular cell adhesion molecule 1 (VCAM1), VCAM1 (gene 7412)
Description: BSK_hDFCGF_VCAM1: BioMAP Diversity Plus: hDFCGF Assay for Vascular cell adhesion molecule 1 (VCAM1) Biomarker Activity (AID 2283065). Particulars: primary human foreskin fibroblasts; actives raise or lower the signal. An outline of the steps:
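ELISA read-out of VCAM-1 on human skin fibroblasts, 24 h post-dose; gain or loss of signal fitted bidirectionally against DMSO baseline.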

Read-out in test [7]: Plasminogen activator inhibitor-1 (PAI1), SERPINE1 (gene 5054)
Description: BSK_hDFCGF_PAI1: BioMAP Diversity Plus: hDFCGF Assay for Plasminogen activator inhibitor-1 (PAI1) Biomarker Activity (AID 2283066). Particulars: primary human foreskin fibroblasts; actives raise or lower the signal. The method in brief:
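Fibroblasts from human foreskin were treated with test chemical. After 24 h, PAI-1 was measured by ELISA. Activity was fitted in both directions relative to DMSO.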

Read-out in test [8]: Intercellular Adhesion Molecule 1 (ICAM1), ICAM1 (gene 3383)
Description: BSK_KF3CT_ICAM1: BioMAP Diversity Plus: KF3CT Assay for Intercellular Adhesion Molecule 1 (ICAM1) Biomarker Activity (AID 2283067). Particulars: primary human keratinocytes with fibroblasts; actives raise or lower the signal. The method in brief: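 ELISA readout of ICAM-1; KF3CT human skin co-culture (keratinocytes + foreskin fibroblasts), 24 h post-dose; gain/loss fit vs DMSO baseline.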

Read-out in test [9]: Interferon-gamma inducible Protein 10 (IP10), CXCL10 (gene 3627)
Description: BSK_KF3CT_IP10: BioMAP Diversity Plus: KF3CT Assay for Interferon-gamma inducible Protein 10 (IP10) Biomarker Activity (AID 2283068). The conditions noted are these: primary human keratinocytes with fibroblasts; actives raise or lower the signal. The method in brief:
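In a primary skin co-culture of keratinocytes and fibroblasts, IP-10 is quantified by ELISA at 24 h after dosing. SRB staining of parallel wells monitors overt toxicity. Curves are fitted both directions against DMSO.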

A short description of test [10]: BSK_KF3CT_SRB: Viability Assessment in the BioMAP Diversity Plus: KF3CT Assay (AID 2283069).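 Also: total protein by sulforhodamine B staining as a cytotoxicity measure; read 24 h after compound addition.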 The conditions noted are these: primary human keratinocytes with fibroblasts. An outline of the steps: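 SRB read-out at 560 nm (0.1% stain, TCA-fixed cells) gauges overt cytotoxicity in a human skin keratinocyte–fibroblast co-culture 24 h post-dosing. Signal change was fitted bidirectionally relative to DMSO control.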

SMILES strings stand for the structures. Calls of active or inactive are those of the source. The calls were made as follows: active = hit-call score of the fitted dose curve at least 0.9, where 1 is the maximum; inactive = score below 0.9.

Turning to `CCCCNc1ccccc1`, the result in test [1], in test [2], in test [3], in test [4], in [5] and in [6] was inactive. The result in test [7], in [8], in [9] and in test [10] was inactive.

For the compound `FC(F)(F)C(F)(F)C(F)(F)C(F)(F)C(F)(F)C(F)(F)CCS`, the outcome in [1], in test [2], in test [3], in test [4], in test [5] and in [6] was inactive. The outcome in test [7], in [8], in test [9] and in [10] was inactive.

By AC50 is commonly meant the midpoint of the concentration-response curve, whichever way the signal moves. As to `O[Si](c1ccccc1)(c1ccccc1)c1ccccc1`, the values for the AC50 in test [1], in test [2] and in test [7] were 5.61 µM (active), 5.35 µM (active) and 5.43 µM (active), respectively. The result in test [3], in [4], in test [5], in test [6], in test [8] and in test [9] was inactive. In addition, in test [10], the result was inactive.
